The campaign covered roughly 290,000 compounds. About 370 (0.13%) were called active.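 Rule for the calls: active = spots per cell inhibited over 60%, with over 100 cells counted and total cytoplasm intensity under 500,000; inconclusive = wells with under 100 cells, flagged as likely toxic; inactive = the rest.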 Many of the other results were omitted from the sample, so actives are more common in it than they were. Potency and affinity values are given separately.
Each compound was assayed against G-protein coupled receptor 55 (Homo sapiens) (UniProt Q9Y2T6) (assay: inhibition of LPI-stimulated GPR55 beta-arrestin translocation – imaging, U2OS, beta-arrestin-GFP, LPI agonist, primary screen (AID 2013;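 note: U2OS cells stably carrying GPR55 and arrestin-GFP stimulated by 5 µM LPI near EC80; imaged beta-arrestin-GFP aggregate spots per cell after agonist stimulation; plate controls were LPI-stimulated DMSO wells for no effect and DMSO wells without LPI for full effect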)). Conditions: LPI antagonism, at 10 µM, stronger effect = higher value.
G-protein coupled receptor 55 (Homo sapiens), sequence (Q9Y2T6 whole entry, looked up): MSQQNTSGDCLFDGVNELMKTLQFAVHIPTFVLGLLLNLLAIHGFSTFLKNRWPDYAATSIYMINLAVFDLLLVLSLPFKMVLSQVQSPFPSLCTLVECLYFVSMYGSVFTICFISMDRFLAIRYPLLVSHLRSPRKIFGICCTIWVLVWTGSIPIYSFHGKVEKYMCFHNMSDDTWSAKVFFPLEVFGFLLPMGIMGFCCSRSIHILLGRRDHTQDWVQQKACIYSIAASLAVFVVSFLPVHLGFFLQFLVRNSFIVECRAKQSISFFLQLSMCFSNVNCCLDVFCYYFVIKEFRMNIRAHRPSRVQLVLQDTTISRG
For `C/C(=N\Nc1ccc(Cl)c(C(=O)O)c1)c1cccc2ccccc12`, the inhibition was -3.2% (inactive). `COCCCn1c(=S)[nH]c2sc3c(c2c1=O)CCCS3` was tested, and the inhibition was -0.4% (inactive). `COC(=O)c1[nH]c2ccccc2c1NC(=O)c1ccccc1[N+](=O)[O-]` was tested, and the inhibition was 12.4% (inactive). `CC(NC(=O)CN1CCCC1)C12CC3CC(CC(C3)C1)C2` (centres undefined) was tested, and the inhibition was -3.7% (inactive). With `Cc1ccc(CC(=O)N2CCN(c3ccccn3)CC2)cc1` the inhibition was 1.5% (inactive). In the case of `COc1ccccc1NS(=O)(=O)c1cc(NC(=O)CC(C)(C)C)ccc1N1CCOCC1`, the inhibition is reported as 6.1% (inactive). For `N#C/C(=C\c1ccc(N2CCOCC2)o1)C(=O)N1CCOCC1`, the inhibition was 100% (active). `CCc1nonc1NC(=O)c1oc2ccccc2c1C` was tested, and the inhibition was 10% (inactive). In the case of `COC(=O)c1ccc(N(CC(=O)NC2CCCCC2)C(=O)CNC(=O)c2ccco2)cc1`, the inhibition is reported as -3.6% (inactive). `CC1=NN(c2cccc(C(=O)O)c2)C(=O)/C1=C\C=C\c1ccco1` was tested, and the inhibition was 10.3% (inactive). `c1coc(CN(Cc2cccs2)Cc2nnnn2C2CCCCC2)c1` was tested, and the inhibition was 25.9% (inactive). With `CCc1noc(C)c1C(=O)N1CC(C)OC(C)C1` (centres undefined) the inhibition was 22% (inactive). With `CCSc1ccc(-c2nn(-c3ccccc3)cc2/C=C(/C#N)C(=O)NC)cc1` the inhibition was 0.7% (inactive). With `CCN1CCN(C(c2cccc(OC)c2OC)c2nnnn2Cc2ccco2)CC1` (centres undefined) the inhibition was -6.5% (inactive). With `COc1ccccc1OCC(=O)NCc1nc(-c2ccccc2)no1` the inhibition was 4.4% (inactive). With `O=C(CSc1nnc(C2CCCCC2)n1Cc1ccccc1)NCc1ccco1` the inhibition was -1.4% (inactive). For `CN1CC2(C)CN(C(c3ccccc3)c3ccccc3)CC(C)(C1)C2O` (centres undefined), the inhibition was 5.6% (inactive). With `CC(=O)N1CCN(c2nc(C)nc3sc4c(c23)CCC(C)C4)CC1` (centres undefined) the inhibition was 22.1% (inactive). For `CCN1CCCC1CN(Cc1cc2cc(OC)ccc2[nH]c1=O)C(=O)NCc1ccccc1` (centres undefined), the inhibition was 11.3% (inactive). `COC(=O)c1cc(C#N)c(Oc2ccc(F)cc2)nc1C` was tested, and the inhibition was 20.6% (inactive). In the case of `CC(C)C[C@H](NC(=O)Nc1ccccc1F)C(=O)O`, the inhibition is reported as 2.2% (inactive). With `Cc1nnc(SCC2=C(C(=O)O)N3C(=O)C(NC(=O)C(C)n4nc(C(F)(F)F)cc4C)C3SC2)s1` (centres undefined) the inhibition was 0.4% (inactive). In the case of `CCOc1ccc(N(CC(=O)Nc2ccc(C)c(F)c2)C2=NC3CS(=O)(=O)CC3S2)cc1` (centres undefined), the inhibition is reported as 2.9% (inactive). In the case of `COc1ccc(C2=NN(c3ccccc3)C(=O)/C2=C\c2ccc(O)c(OC)c2)cc1`, the inhibition is reported as -6.3% (inactive). In the case of `CCC(NS(=O)(=O)c1ccc2c(c1)NC(=O)C(C)C(=O)N2)c1cccs1` (centres undefined), the inhibition is reported as 1% (inactive). `Cc1[nH]c2ccccc2c1[C@H]1[C@@H](CC#N)C1(C)C` was tested, and the inhibition was 30.6% (inactive). In the case of `COC(=O)C1=C(C)OC(N)=C(C#N)C1c1ccccc1F` (centres undefined), the inhibition is reported as 9% (inactive). In the case of `CCOc1ccc(CCNC(=O)c2ccc(CS(=O)Cc3ccc(Cl)cc3)o2)cc1OCC` (centres undefined), the inhibition is reported as 13.4% (inactive). `CCCCn1c(=O)[nH]c(=O)c2c1nc(CN1C(=O)c3ccccc3S1(=O)=O)n2CCC` was tested, and the inhibition was 8.3% (inactive). `COC(=O)C1=C(C)N(CC2CC2)C(=NCc2cc(OC)c(OC)c(OC)c2)N[C@H]1c1ccccc1` was tested, and the inhibition was -3% (inactive). With `COc1ccc(C2(C(=O)N3CCC(n4nc(-c5ccccc5)oc4=O)CC3)CC2)cc1` the inhibition was 7.7% (inactive). In the case of `O=[N+]([O-])c1ccc(N/N=C2\CC3CC=CC23)cc1` (centres undefined), the inhibition is reported as -7.7% (inactive). In the case of `COc1ccc(C2c3ccc(O)cc3Oc3ncn(CCN4CCOCC4)c(=N)c32)cc1` (centres undefined), the inhibition is reported as 18.9% (inactive). In the case of `Cc1ccc(N(CC(O)CON=C2c3ccccc3-c3ccccc32)S(C)(=O)=O)cc1` (centres undefined), the inhibition is reported as 2.5% (inactive). For `O=C1NC(c2ccccc2)=NC1(Nc1ccccn1)C(F)(F)F` (centres undefined), the inhibition was 13.1% (inactive). `N#CC(c1ccccn1)c1ncc(C(F)(F)F)cc1Cl` (centres undefined) was tested, and the inhibition was 3.6% (inactive). In the case of `COc1ccc(N(CC(=O)Nc2cc(C)ccc2C)S(=O)(=O)c2c(C)nn(C)c2C)cc1`, the inhibition is reported as 10% (inactive). For `COC(=O)c1ccc(C#Cc2ccccc2)o1`, the inhibition was -12.1% (inactive). `O=C1CC(NC(=O)c2ccc(Cl)cc2)C(=O)N1` (centres undefined) was tested, and the inhibition was 8% (inactive). With `O=C(O)c1cccc(COc2ccccc2Cl)c1` the inhibition was 4.2% (inactive). For `CC(=NCCc1ccccc1)C1=C(O)COC1=O`, the inhibition was 13.7% (inactive). In the case of `O=C1Nc2ccccc2N(O)N1c1ccc(S(=O)(=O)N2CCCCCC2)cc1`, the inhibition is reported as 7.8% (inactive). For `CN(C)CCCN(C(=O)CCc1ccccc1)c1nc2ccc(Br)cc2s1`, the inhibition was 44.7% (inactive). In the case of `CCCN1C(=O)/C(=C/c2c(NCCCOCC)nc3c(C)cccn3c2=O)SC1=S`, the inhibition is reported as 8% (inactive). With `CN(C(=O)c1ccc(OC2CCN(Cc3ccccn3)CC2)cc1)C1CCCCC1` the inhibition was -18.7% (inactive). For `CCCCNS(=O)(=O)c1cccc(S(=O)(=O)N2CCCC2)c1`, the inhibition was 11.2% (inactive). `Cc1ccc(-n2ncc3c2CC(C)(C)CC3NC(=O)C2CCOCC2)cc1` (centres undefined) was tested, and the inhibition was 9.6% (inactive). In the case of `O=C(NCc1ccccc1Cl)c1ccc2c(c1)SC1=NS(=O)(=O)CCN12`, the inhibition is reported as -9.3% (inactive). For `CC(C)(C)C(=O)COC(=O)c1cc(-c2ccncc2)nc2ccccc12`, the inhibition was 2.9% (inactive). With `COc1ccc(C(=O)C2CCCN(Cc3cn(C)nc3-c3ccccc3)C2)cc1F` (centres undefined) the inhibition was 4.8% (inactive). `O=C(O)CNS(=O)(=O)c1ccc2c(c1)C(=O)c1cc(S(=O)(=O)NCC(=O)O)ccc1-2` was tested, and the inhibition was -7.8% (inactive). For `Cc1nnc(-c2cccc(Br)c2)c2cn(-c3cccc(Br)c3)nc12`, the inhibition was 1.6% (inactive). `Cn1ccnc1SCC(=O)N1CCc2ccccc21` was tested, and the inhibition was -2.6% (inactive). In the case of `O=C1c2ccccc2C(=O)C2OC12` (centres undefined), the inhibition is reported as 12.7% (inactive). In the case of `Cn1c(N)c(C(=O)COC(=O)CCC2CCCCC2)c(=O)n(C)c1=O`, the inhibition is reported as 8.4% (inactive). With `COc1cc(S(=O)(=O)NC2CCCC2)c(OC)cc1Cl` the inhibition was -2.6% (inactive). For `C=CCN1C=CC(=CC=C(C#N)C#N)C=C1`, the inhibition was 67.9% (active). `O=C(NC12CC3CC(CC(C3)C1)C2)c1ccc([N+](=O)[O-])o1` was tested, and the inhibition was 1.3% (inactive). With `CCCn1cc(S(=O)(=O)c2ccccc2)c(=O)c2cc(F)c(N3CCN(C)CC3)cc21` the inhibition was 7.5% (inactive). `Cc1ccc(C(=O)NC2CC(C)(C)NC(C)(C)C2)cc1Cl` was tested, and the inhibition was -5.9% (inactive). For `CCCCCn1c(C(Cc2ccccc2)NC(=O)COC)nc2ccccc21` (centres undefined), the inhibition was 25.9% (inactive). In the case of `O=[N+]([O-])c1c(Nc2cccc(O)c2)cc(Cl)c2nonc12`, the inhibition is reported as 77.1% (active). For `CCc1ccc(C(=O)COC(=O)[C@@H](NC(N)=O)[C@@H](C)CC)cc1`, the inhibition was 0.9% (inactive). For `CCOc1ccccc1CNC(=O)CCCn1ncn2c(cc3occc32)c1=O`, the inhibition was -7.1% (inactive). With `COc1ccccc1OCC(=O)N1CCN(C(=O)COc2ccccc2OC)CC1` the inhibition was 2.2% (inactive). With `CCn1cnc2sc(C(=O)Oc3cccc(C)c3)c(C)c2c1=O` the inhibition was -14% (inactive). `O=C(CSC1=NCCS1)Nc1cccc(F)c1` was tested, and the inhibition was -2.2% (inactive). With `CCCCCCCCOC(=O)c1c(CSC(=N)N)n(C)c2cc(Br)c(OC(C)=O)cc12` the inhibition was 23.7% (inactive). `CC(C)=CC(=O)OCc1csc(CC(=O)Nc2ccccc2C)n1` was tested, and the inhibition was 8.4% (inactive). `COc1ccc(CN2CCN(CC(O)Cn3c4ccccc4c4ccccc43)CC2)cc1` (centres undefined) was tested, and the inhibition was 50.2% (inactive). For `Cc1csc(SCC(=O)Nc2sccc2C(N)=O)n1`, the inhibition was 2.4% (inactive). In the case of `Cc1nonc1NC(=O)CSc1nnc(N)s1`, the inhibition is reported as -5.8% (inactive). For `O=C(c1cc2cc(Br)ccc2o1)N1CCN(c2ccccc2)CC1`, the inhibition was 5.9% (inactive). `O=C(c1cccc(Oc2ccc([N+](=O)[O-])cc2Cl)c1)N1CCOCC1` was tested, and the inhibition was -4.4% (inactive). In the case of `CCS(=O)(=O)c1ccc(-c2csc(-c3ccccc3)n2)c(Cl)c1Cl`, the inhibition is reported as 31.4% (inactive). For `O=C1/C(=C/c2ccc([N+](=O)[O-])cc2)CCc2ccccc21`, the inhibition was 6.9% (inactive). With `CCC(C)n1c(SCC(=O)Nc2cc(C)on2)nc2ccccc2c1=O` (centres undefined) the inhibition was 15.5% (inactive). For `CN(c1ccccc1)c1ccc(/C=c2\s/c(=C(/C#N)C(=O)C(C)(C)C)n(Cc3ccco3)c2=O)cc1`, the inhibition was 74% (active). With `NS(=O)(=O)c1ccc(NC(=S)Nc2ccc(C(=O)N3CCCCC3)cc2)cc1` the inhibition was 0.7% (inactive). With `CC(C)N1CCC(N2CCN(Cc3ccc(-c4ccc(Cl)cc4)o3)CC2CCO)CC1` (centres undefined) the inhibition was 0.6% (inactive). For `CC(=O)C1=C(C)NC(SCC(=O)c2ccc(C)cc2)=C(C#N)C1c1ccco1` (centres undefined), the inhibition was 82.9% (active). `O=C(O)c1ccc(C2(c3ccc(C(=O)O)cc3)OC(=O)c3ccccc32)cc1` was tested, and the inhibition was -10.8% (inactive). For `CCOC(=O)c1c(C)n(C)c2ccc(OC)c(NC(=O)CN3CCC(C(=O)OCC)CC3)c12`, the inhibition was -6.7% (inactive). With `COc1cccc(NC(=O)C23CCC(C)(C(=O)O2)C3(C)C)c1` (centres undefined) the inhibition was -7.9% (inactive). `Cc1ccc(/C=N/NC(=O)c2nnn(-c3nonc3N)c2C(C)C)s1` was tested, and the inhibition was 4% (inactive). `Cc1cccc(C2(c3cccc(C)c3)OC(=O)c3ccccc32)c1` was tested, and the inhibition was 10.5% (inactive). With `COc1cccc(N2CCN(c3ncnc4c3[nH]c3ccccc34)CC2C)c1` (centres undefined) the inhibition was 33% (inactive). `COc1ccc(C2c3sc(=O)[nH]c3SC3C4CCC(C4)C23)cc1OC` (centres undefined) was tested, and the inhibition was 4.6% (inactive). In the case of `CCCCCn1c(N)c(-c2nc3ccccc3o2)c2c([N+](=O)[O-])nn(CC)c(=O)c21`, the inhibition is reported as 13.1% (inactive). For `CCOC(=O)c1cnc2c(c(C)nn2C)c1Oc1cc(Cl)cc(Cl)c1`, the inhibition was -4.2% (inactive). With `CC(=O)N(c1ccccc1)C1CCCC1` the inhibition was 3.9% (inactive). For `CN=C1CC(C)(C)CC(=O)/C1=C(/O)CCC(=O)NC`, the inhibition was 11.2% (inactive). In the case of `CCc1nc(C)cn1S(=O)(=O)c1ccc(Cl)c(Cl)c1Cl`, the inhibition is reported as 18.7% (inactive). For `N=c1n(CC(=O)c2ccc([N+](=O)[O-])cc2)c2ccccc2n1Cc1ccc(Cl)cc1`, the inhibition was 65.4% (active).

From PubChem BioAssay AID2013 (Sanford-Burnham Center for Chemical Genomics, 2009)
